In PubChem BioAssay (NCI) one finds growth inhibition data, which are given here for 14 compounds.

A short description of the assay: NCI Yeast Anticancer Drug Screen. Data for the cln2 rad14 strain (AID 165).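 Also: 0% = growth equal to vehicle treated cultures.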 The following applies: S. cerevisiae cln2 rad14 strain, stronger effect = higher value. Here is the method:
Growth inhibition of yeast strains with defined genetic alterations is measured as a screen for potential anti-cancer activity. Selected strains with alterations in DNA damage repair or cell cycle control were exposed to compounds and growth inhibition was measured relative to vehicle treated controls. The strain used in this assay is cln2 rad14

[1] abbreviates: at 5.0 µM (retest, dose inferred, filed as 0.5).
Where [2] appears, read: at 50.0 µM (retest, dose inferred, filed as 5.0).

Several values for one entry are separate records, joined by “and”; a condition that tells them apart may be missing. Equal values may be shown once. About 79,000 compounds went through this panel and 15% of them were active in at least one assay; those are over-represented in the sample as a whole. More than one record can exist for a structure, and the calls need not agree. Activity calls are given as the source filed them. Rule as the data show it: active = growth inhibition above about 70%; inactive = the rest.

For `COc1cc2c3c(c1)SCCC(=O)N3CCN2`, the growth inhibition was -4% (inactive) under setting [1], -4% (inactive) under setting [2] and 80.4% (active) (at 50.0 µM).
As to `CN(C)c1ccc(/C=C/c2sc3ccccc3[n+]2C)cc1`, the growth inhibition reads like this: under setting [1], -2% (inactive) and 13% (inactive); under setting [2], 99% (active) and 98% (active); (at 50.0 µM) 98.8% (active) and 99.3% (active).
As to `CNC(=O)N(C)CN(C)C(=O)NC`, the growth inhibition under setting [1] is -4% (inactive); the growth inhibition under setting [2] is -9% (inactive); the growth inhibition (at 50.0 µM) is 26.8% (inactive) and 18.6% (inactive).
For `CC1=NC(=Cc2ccc([N+](=O)[O-])cc2)C(=O)N1n1c(-c2ccccc2)nc2ccccc2c1=O`, the growth inhibition reads like this: under setting [1], 13% (inactive); under setting [2], 11% (inactive); (at 50.0 µM) 77% (active).
The corresponding values for `BrC(c1cccc2ccccc12)c1cccc2ccccc12` are 0% (inactive), 94% (active) and 92.8% (active).
The corresponding values for `O[Si](c1ccccc1)(c1ccccc1)c1ccccc1.O[Si](c1ccccc1)(c1ccccc1)c1ccccc1.O[Si](c1ccccc1)(c1ccccc1)c1ccccc1.[O]=[V]` are 15% (inactive), 31% (inactive) and 27.1% (inactive).
The matching figures for `OCc1ccccc1C(c1ccccc1)c1ccccc1`: 8% (inactive), 98% (active) and 5.85% (inactive).
With `CC12CCCCC1C/C(=N/NC(N)=O)CC2` (configuration not stated), the growth inhibition was -58% (inactive) under setting [1]; -42% (inactive) under setting [2]; 41.9% (inactive) and -25.8% (inactive) (at 50.0 µM).
On to `Nc1ccccc1Oc1ccc(Cl)cc1Cl`, for which the growth inhibition is, setting by setting: under setting [1], 22% (inactive); under setting [2], 98% (active); (at 50.0 µM) 92.3% (active).
Regarding `Cc1ccc(S(=O)(=O)SC/C=C\CSS(=O)(=O)c2ccc(C)cc2)cc1`, the growth inhibition runs as follows: under setting [1], 3% (inactive) and 12% (inactive); under setting [2], 94% (active); (at 50.0 µM) 88.6% (active) and 22.6% (inactive).
Regarding `Cc1ccc(C23C=CC(c4ccccc4)(C2)C2C(=O)OC(=O)C23)cc1` (configuration not stated), the growth inhibition reads like this: under setting [1], 36% (inactive); under setting [2], 97% (active); (at 50.0 µM) 92.2% (active).
The matching figures for `CCCCCCC(C(=O)OCC)N1C(=O)c2ccccc2S1(=O)=O` (configuration not stated): -3% (inactive), 16% (inactive) and 12.2% (inactive).
Turning to `C=CCN(CC=C)C(CC(=O)C(C)(C)C)=NCC`, the growth inhibition by setting is: under setting [1], 1% (inactive); under setting [2], 1% (inactive); (at 50.0 µM) 36% (inactive).
In the case of `CCOC(=O)c1c[nH]c2cc(C(F)(F)F)ccc2c1=O`, the growth inhibition was 9% (inactive) under setting [1], 24% (inactive) under setting [2] and 9.15% (inactive) (at 50.0 µM).
